One assay has as its system Klebsiella pneumoniae. Conditions: Concentration 32 ug.mL-1;; ASSAY_TEST Inhibition of Bacterial Growth; detection method Absorption (OD600); MEDIA CAMHB; plate type 384well; NBS; CORNING #3640; time 18 hr.
Another assay relates to Candida albicans. Conditions: Concentration 32 ug.mL-1; ASSAY_TEST Inhibition of Fungal Growth; detection method Absorption (OD530).
For another assay, the system named is Cryptococcus neoformans. Conditions: Concentration 32 ug.mL-1; ASSAY_TEST Inhibition of Fungal Growth; detection method Resazurin; Absorption (OD600-OD570); plate type 384well; NBS; CORNING #3640. On the technique in general: The colour change of resazurin is a common sign of viable cells or microbes.

Potency and affinity values are given separately.

As for `CCOc1ccc(-n2ccn3c(SCC(=O)c4ccccc4)nnc3c2=O)cc1`, the Inhibition is given as 1.87% in the assay with Klebsiella pneumoniae, 12.91% with Candida albicans and -3.51% in the assay with Cryptococcus neoformans.
Turning to `CCOc1cccc(CNC(=O)CCc2nnc3ccc(-c4ccc(C)cc4)nn23)c1`, the Inhibition is listed as 8.62% in the assay with Klebsiella pneumoniae, 2% with Candida albicans and -6.55% in the assay on Cryptococcus neoformans.
On the same counts, the results for `Cc1cc(Nc2ccc(F)cc2)nc2nn(Cc3cccc(C#N)c3)c(=O)n12` are 10.49%, 2.04% and -10.7%.
As to `COc1ccc(-n2ccn3c(-c4cccc([N+](=O)[O-])c4)nnc3c2=O)cc1`, the Inhibition in the assay on Klebsiella pneumoniae was 3.7%; in the assay on Candida albicans, 0.19%; with Cryptococcus neoformans, -14.9%.
Take `Cc1ccc(NC(=O)Cn2nc3ccc(SC4CCCCC4)nn3c2=O)c(Cl)c1`: the Inhibition in the assay on Klebsiella pneumoniae is given as 12.19%; with Candida albicans, 5.14%; with Cryptococcus neoformans it was -13.64%.
`Cc1ccccc1Oc1nccn2c(=O)n(CC(=O)Nc3ccccc3C(F)(F)F)nc12`: the Inhibition with Klebsiella pneumoniae was 15.23%; with Candida albicans it was -0.33%; with Cryptococcus neoformans, -11.87%.
In the case of `Cc1ccc(C)c(Cn2nc3c(=O)n(-c4ccc(C)c(C)c4)ccn3c2=O)c1`, the Inhibition with Klebsiella pneumoniae was 6.6%; in the assay on Candida albicans, 1.95%; in the assay with Cryptococcus neoformans it was -10.52%.
On the same counts, the results for `COc1cc(OC)c(NC(=O)Cn2nc3c(Sc4ccc(C)cc4C)nccn3c2=O)cc1Cl` are 6.06%, 4% and -14.9%.
Consider `Cc1ccc(NC(=O)Cn2nc3c(Sc4ccccc4)nccn3c2=O)c(C)c1`, for which the Inhibition in the assay on Klebsiella pneumoniae is 7.2%; with Candida albicans, 3.33%; with Cryptococcus neoformans, -10.8%.
The matching figures for `COc1cc(NC(=O)Cn2nc3n(CCc4ccccc4)c(=O)c4ccccc4n3c2=O)cc(OC)c1`: 10.27%, 12% and -22.83%.
The matching figures for `O=C(Cn1nc2c(N3CCOCC3)nccn2c1=O)NCc1ccc(Cl)cc1`: 8.43%, 3.53% and -3.97%.
As to `Cc1nnc2c(=O)n(CC(=O)Nc3ccccc3Br)c3ccccc3n12`, the Inhibition in the assay with Klebsiella pneumoniae was 8.13%; in the assay with Candida albicans it was 2.04%; in the assay on Cryptococcus neoformans, -7.03%.
The matching figures for `O=C(Cn1nc2nc(Nc3ccc(F)cc3)ccn2c1=O)Nc1cc(F)ccc1F`: 11.06%, 4.41% and -6.4%.
On the same counts, the results for `Cc1ccc(NC(=O)Cn2c(=O)c3nnc(C)n3c3ccccc32)cc1F` are 7.95%, 2.03% and -16.64%.
For `Cc1ccc(NC(=O)Cn2nc3c4c5c(sc4ncn3c2=O)CCCC5)cc1C`, the Inhibition is given as 7.59% with Klebsiella pneumoniae, 3.92% in the assay on Candida albicans and -29.29% with Cryptococcus neoformans.
As for `CCCc1nnc2c(=O)n(CC(=O)Nc3cccc(C#N)c3)c3ccccc3n12`, the Inhibition in the assay on Klebsiella pneumoniae is 0.67%; with Candida albicans, -0.31%; with Cryptococcus neoformans it was -17.76%.
In the case of `Cc1ccc(Cl)cc1NC(=O)CSc1nc2ccccc2n2c(C(C)C)nnc12`, the Inhibition in the assay on Klebsiella pneumoniae is reported as 7.66%; in the assay on Candida albicans, 11.96%; in the assay on Cryptococcus neoformans, -19.47%.
As for `CC(C)CCNC(=O)CSc1nnc2c3cc(-c4ccccc4)nn3ccn12`, the values for the Inhibition in the assay with Klebsiella pneumoniae, with Candida albicans and in the assay with Cryptococcus neoformans were 15.29%, 4.42% and -17.81%, respectively.
`COC(=O)c1ccc(NC(=O)CSc2nnc3c4cc(-c5ccc(OC)cc5)nn4ccn23)cc1`: the values for the Inhibition in the assay with Klebsiella pneumoniae, in the assay on Candida albicans and in the assay with Cryptococcus neoformans were 13.79%, 0.37% and -25.69%, respectively.
The matching figures for `Cc1cc(C)cc(NC(=O)Cn2nc3ccc(SCc4ccc(Cl)cc4)nn3c2=O)c1`: -2.52%, 46.75% and -25.54%.
The matching figures for `O=S(=O)(c1ccc2nncn2c1)N(Cc1ccccc1F)c1ccc(F)c(F)c1`: -0.52%, 1.44% and -2.71%.
For the compound `O=C(CCc1nnc2c(N3CCCCC3)nc3ccccc3n12)NCc1ccc(F)cc1`, the Inhibition is recorded as 6.52% with Klebsiella pneumoniae, 8.78% in the assay with Candida albicans and -23.71% with Cryptococcus neoformans.
On the same counts, the results for `CCc1nnc2ccc(S(=O)(=O)N(Cc3cccc(F)c3)c3ccc(OC)cc3)cn12` are -6.85%, 1.92% and -10.67%.
`CC(C)c1nnc2c(=O)n(CC(=O)Nc3cccc(Cl)c3)c3ccccc3n12`: the Inhibition in the assay on Klebsiella pneumoniae is 4.29%; in the assay on Candida albicans, 3.06%; with Cryptococcus neoformans, -36.03%.
`COc1cccc(-c2nc(CSc3nc4ccccc4n4c(C)nnc34)c(C)o2)c1OC`: the Inhibition with Klebsiella pneumoniae is on record as 8.41%; in the assay on Candida albicans it was 0.37%; in the assay on Cryptococcus neoformans, -19.84%.
Consider `O=C(Cn1nc2c(Oc3ccccc3)nccn2c1=O)Nc1ccc(F)cc1F`, for which the Inhibition in the assay on Klebsiella pneumoniae is given as 0.94%; in the assay with Candida albicans it was -1.91%; in the assay on Cryptococcus neoformans it was -7.74%.
Take `COc1ccc(NC(=O)c2ccc3nn(CC(=O)Nc4cccc(SC)c4)c(=O)n3c2)cc1`: the results for the Inhibition in the assay on Klebsiella pneumoniae, in the assay with Candida albicans and with Cryptococcus neoformans were -1.25%, 7.63% and -24.03%, respectively.
Take `Cc1nnc2ccc(S(=O)(=O)N(Cc3ccccc3)c3cccc(F)c3)cn12`: the Inhibition in the assay with Klebsiella pneumoniae is 4.18%; in the assay with Candida albicans, 2.53%; with Cryptococcus neoformans, -9.94%.
On the same counts, the results for `CCCN(C)c1nccn2c(=O)n(CC(=O)Nc3cccc(Cl)c3F)nc12` are 7.25%, 0.78% and -6.38%.
The matching figures for `CC(C)c1nnc2c(SCC(=O)Nc3ccccc3C(F)(F)F)nc3ccccc3n12`: 13.6%, 0.36% and -15.63%.
On the same counts, the results for `CC(C)NC(=O)CSc1nnc2c(=O)n(-c3ccccc3)ccn12` are 11.98%, 2.07% and -5.87%.

Usually Inhibition stands for the relative decrease from the control value, in per cent.

Source of the values: ChEMBL document CHEMBL4513146, “CO-ADD screening of Karazin Kharkiv National University (Ukraine) compounds”.
